In the library only some 12% were active in any assay of this set; here they are far more common.
PLK1 PBD inh: PLK1 (human) polo-box domain binding inhibition; P53350; Plk1 PBD binding of FITC phosphopeptide, fluorescence polarization; Potency, µM, for inactives: max response, negative = inhibition, most hits filed as inhibitors; hit rate 2.8% among 360,000; note: series mostly up to about 57 µM; nearly all actives have a fitted effect of over 65% in size
Target sequence (P53350 whole entry, looked up, the tested form may be a part): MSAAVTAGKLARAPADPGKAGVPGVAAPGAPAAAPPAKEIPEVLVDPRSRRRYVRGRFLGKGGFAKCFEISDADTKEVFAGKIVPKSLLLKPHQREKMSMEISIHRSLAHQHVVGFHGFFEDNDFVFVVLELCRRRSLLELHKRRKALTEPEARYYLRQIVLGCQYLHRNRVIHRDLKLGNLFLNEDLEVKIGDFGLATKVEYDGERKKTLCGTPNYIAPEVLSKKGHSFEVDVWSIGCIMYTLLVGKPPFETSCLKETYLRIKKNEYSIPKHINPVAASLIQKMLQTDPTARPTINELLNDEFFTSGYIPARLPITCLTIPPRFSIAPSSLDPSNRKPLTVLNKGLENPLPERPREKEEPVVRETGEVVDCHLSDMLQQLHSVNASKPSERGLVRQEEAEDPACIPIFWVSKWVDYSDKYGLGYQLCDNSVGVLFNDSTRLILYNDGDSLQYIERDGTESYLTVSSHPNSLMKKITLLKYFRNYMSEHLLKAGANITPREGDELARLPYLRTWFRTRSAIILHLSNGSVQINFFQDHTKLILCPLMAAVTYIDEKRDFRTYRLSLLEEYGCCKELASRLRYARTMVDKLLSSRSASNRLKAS
ALDH1A1 block: inhibitors of human aldehyde dehydrogenase 1A1 | P00352 | hit rate 7.3% among 220,000 | Potency, µM (titrated, usually from 75.3 µM), without a hit: top-dose activity, negative = inhibition, actives largely listed as inhibitors | AID 1030 | Purified ALDH1A1, NADH fluorescence, propionaldehyde substrate; active = well fitted inhibition curve with a large enough effect, not every such curve was filed as active; inconclusive = small, poorly fitted or top-dose-only effect, or another doubt; inactive = no such curve, though single readings can be large or run the other way;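 note: plate controls were no enzyme wells and a reference inhibitor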
RORg inh: blocks mouse ROR gamma transcriptional activity | hit rate 5.4% among 310,000 | Drosophila S2 Gal4-RORgamma UAS-luciferase reporter, 20 h | Potency, µM (doses to about 53.6 µM), for the others: at the highest dose activity change, negative = inhibition, hits mostly inhibitors | P51450; note: nearly all actives have a fitted effect of over 60% in size
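Compounds are pin-transferred onto Drosophila Schneider cells expressing a copper-inducible Gal4–ROR gamma transactivation domain fusion. After 1 hr, copper sulfate is added to 700 uM final; luciferase is read 20 hr later.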
Gal4-VP16 FLuc: Gal4-VP16 reporter inhibition counter-screen | Drosophila S2 Gal4-VP16 UAS-luciferase, luminescence, 20 h | Potency, µM (series often up to 53.6 µM), without a hit: at the highest dose activity, negative = inhibition, hits mostly inhibitors | hit rate 3.5% among 310,000 | AID 2546;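 note: Gal4-VP16 expression switched on by copper sulfate through the metallothionein promoter; nearly all actives have a fitted effect of over 50% in size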
Sfp PPTase inh: inhibitors of Bacillus subtilis Sfp phosphopantetheinyl transferase. AID 1490. Potency, µM, without a hit: largest response in the series, negative = inhibition, actives largely listed as inhibitors. Biochemical Sfp PPTase activity, qHTS. hit rate 3.5% among 310,000;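 note: the enzyme is Sfp with the accession as filed and its product quenches rhodamine fluorescence; 0% = enzyme reaction without inhibitor and -100% = no enzyme wells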
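Fluorescence-quenching assay: 15 nM Sfp-PPTase preincubated 15 min at room temperature with compound, then 5 uM rhodamine-CoA and 12.5 uM BHQ-2-labelled YbbR peptide added. Fluorescence (ex 525/em 598 nm) read at start and after 30 min; difference gives rate.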
* hit, by the source's call; ? = inconclusive; · = no result shown; ! = not active in a repeat; [ ] = another dose, or the depositor's remark. Unless noted, calls come from the whole dose curve; as a rule, active = well fitted curve in the direction sought with a large enough effect; inconclusive = small, poorly fitted or top-dose-only effect, or another doubt; inactive = no such curve, though single readings can be large; an effect the other way counts as inactive or inconclusive. Unless noted, % is set by controls: 0 for no effect and ±100 for the full control effect; potency is the fitted concentration of half-maximal effect.

SMILES	PLK1 PBD inh	ALDH1A1 block	RORg inh	Gal4-VP16 FLuc	Sfp PPTase inh
COc1ccc(C(CC(=O)Nc2cc([N+](=O)[O-])ccc2OC)c2ccccc2)cc1 (stereo unspecified)	2%	-15%	16%	0%	22%
O=C(CCS(=O)(=O)c1ccc2c(c1)NC(=O)CS2)NCCc1ccc(Cl)cc1	17µM*	·	32%	-3%	12%
CCN(CC)CCn1c(NCc2ccc3c(c2)OCO3)nc2ccccc21	-5%	-4%	-18%	2%	-6%
Cc1ccc(-c2nn(-c3ccccc3)cc2/C=N/NC(=O)c2ccc(Br)o2)cc1	4%	?	2.8µM*	4µM*	14%
CCN(CC)S(=O)(=O)c1ccc(C(=O)Nc2cccc(C)c2)cc1	0%	?	17%	-25%	9%
COc1ccc(-c2csc(NC(=S)NC(=O)c3cc4ccccc4o3)n2)cc1Br	-1%	·	-16%	-5%	-10%
O=S(=O)(c1ccc(NC(=S)N/N=C/c2ccc(O)c(O)c2)cc1)N1CCOCC1	-17%	·	-35%	-12%	-4%
CCc1ccc2[nH]c(=O)c(C(c3nnnn3CCOC)N3CCN(c4ccc(F)cc4)CC3)cc2c1 (stereo unspecified)	-11%	?	26%	-3%	18µM*
O=C(CN1C(=O)NC2(CCSC2)C1=O)N1CCN(c2ccc(F)cc2)CC1 (stereo unspecified)	-1%	20µM*	-2%	2%	8%
CCOC(=O)CSc1nnc(COc2ccc3ccccc3c2)o1	27µM*	·	27%	-6%	19%
Cc1ccccc1-c1ccc2c(c1)O[C@@H](CN(C)C(=O)Nc1ccc(C(F)(F)F)cc1)[C@H](C)CN([C@@H](C)CO)S2(=O)=O	4%	·	·	·	·
COc1ccc(C2CC(c3ccccc3)Nc3nc(NC(=O)c4cccs4)nn32)cc1 (stereo unspecified)	2%	?	2.8µM*	5.6µM*	0%
COc1cccc(CN(C)Cc2nc3cc(C(F)(F)F)ccc3c(=O)[nH]2)c1	3%	·	2µM*	-19%	-2%
O=C(N/N=C\c1cc(Br)cs1)C1COc2ccccc2O1 (stereo unspecified)	-10%	20µM*	10µM*	?	14%
CCOC(=O)c1c(NC(=O)C2C3C=CC(C3)C2C(=O)O)sc2c1CCC(CC)C2 (stereo unspecified)	27µM*	1%	?	-5%	8%
Cc1cc(C)nc(Nc2n[nH]c(-c3ccccc3C)n2)n1	4%	?	?	-6%	6%
COc1ccc(C(=O)/C(=C\c2ccco2)N2C=CC=CC2=C(C#N)C#N)cc1	21µM*	?	4µM*	3.5µM*	18µM*
COC(=O)c1ccc2c(c1C(=O)OC)CN(S(=O)(=O)C(C)(C)C)[C@@H]2CCO	9%	·	·	·	·
O=C1c2ccccc2CN1Cc1ccccc1	-2%	·	8%	12%	-14%
CCOC(=O)CC(=O)Nc1ccc(C(=O)OCC)cc1	-2%	-5%	24%	18%	12%
CC1(C(=O)NCc2ccccc2)CSCC(=O)N1Cc1cccc(C(F)(F)F)c1 (stereo unspecified)	-4%	·	·	·	·
COc1ccc(-c2cccc(NC(=O)c3cccs3)c2)nn1	-1%	·	·	·	·
Cc1sc2nc(COC(=O)c3c(F)cccc3F)[nH]c(=O)c2c1C	-3%	0%	13µM*	23%	20%
COc1cc(/C=N/NC(=O)c2cccc([N+](=O)[O-])c2)ccc1OCc1ccc(C)cc1	-4%	8%	2.5µM*	-7%	2%
CCN(CC)S(=O)(=O)c1ccc(C)c(NC(=O)/C=C/c2cccs2)c1	0%	0.71µM*	42%	5%	7%
SMILES	PLK1 PBD inh	ALDH1A1 block	RORg inh	Gal4-VP16 FLuc	Sfp PPTase inh
O=C(CN1CCOCC1)Nc1ccc2c(c1)OCO2	11µM*	-11%	0%	-3%	9%
[N-]=C=C1C(=O)NC(=O)C([n+]2ccc(-c3ccncc3)cc2)C1c1ccccc1C(F)(F)F (stereo unspecified)	?	·	-17%	3%	50µM*
CCn1c(=O)[nH]c2ccccc21	·	1%	-20%	-12%	5%
COc1ccc(C(=O)NN=C2CCCC2)c(OC)c1	-8%	·	11%	5%	-6%
Cc1scc(C(=O)NNC(=S)NCC2CCCO2)c1-c1ccccc1 (stereo unspecified)	-13%	-7%	7.9µM*	-7%	11%
CC(C)=CC(=O)Nc1ccc2c(c1)OCO2	-5%	9%	11µM*	?	-3%
Clc1cccc(/C(Cc2nc3ccccc3[nH]2)=N\Nc2ccccc2)c1	-10%	?	35µM*	?	11%
Cc1ccc(OCCN2CCN(C(=O)CCC(=O)Nc3nnc(C(C)C)s3)CC2)cc1	1%	?	38%	13µM*	8%
Cc1ccc(NC(=O)CCSc2nnnn2-c2ccc3c(c2)OCO3)cc1C	3%	13µM*	30%	-2%	14%
COc1ccc(-c2cc(C(=O)N3CCCc4ccccc43)no2)cc1	2%	4µM*	14%	-5%	3%
CCOC(=O)c1c(N)c2cc([N+](=O)[O-])ccc2n1C	-20%	·	35%	1%	10%
CC1(C(=O)NS(=O)(=O)c2ccc(Br)cc2)CCN1C(=O)CCC1CCCC1 (stereo unspecified)	-18%	·	·	·	·
CN(Cc1ccccc1)C(=O)c1[nH]cnc1C(=O)Nc1ccc(Cl)cc1	-10%	·	·	·	·
CC(=O)c1c(C)[nH]c(C(=O)/C(C#N)=C/c2cccc(C)c2)c1C	6µM*	·	21%	-10%	-11%
CCN(CC)CCn1c(NCc2cccc(OC)c2)nc2ccccc21	-6%	2%	5.6µM*	-8%	-7%
COc1cc(OC)c([N+](=O)[O-])cc1/C=N/NC(=O)c1ccncc1	?	?	0%	-1%	35µM*
CN(Cc1ccccc1)C(=O)[C@@H]1CCCN1C(=O)[C@@H]1CCCN1C(=O)c1cccc(Cl)c1	0%	·	·	·	·
CCOC(=O)C(C(=O)OCC)N(Cc1cc(OC)ccc1OC)C(=O)C1CC(CO[Si](C)(C)C(C)(C)C)=CN1C(=O)OC(C)(C)C (stereo unspecified)	·	·	16%	1%	-7%
Cn1c(=O)c2c(nc(CN3CCC(C(N)=O)CC3)n2Cc2c(F)cccc2Cl)n(C)c1=O	-6%	?	-7%	16%	13%
CSc1cccc(NC(=O)COc2ccccc2)c1	3µM*	?	-3%	-12%	-5%
COc1ccc(-n2ccnc2SCC(=O)c2c(N)n(C3CC3)c(=O)[nH]c2=O)cc1	-7%	·	·	·	·
CCOc1ccc(/C(CCC(=O)O)=N/NC(=S)NC(C)C)cc1	?	?	11µM*	?	35µM*
CC1(C(=O)NS(=O)(=O)c2cccc(F)c2)CCN1C(=O)CC1CCCC1 (stereo unspecified)	4%	·	·	·	·

High-throughput results deposited in PubChem by National Center for Advancing Translational Sciences (NCATS).
